Measured values: the supplement of paper PMC3334620
Over roughly 33,000 sequences, “E-score (-0.5 to 0.5)” has its median near -0.032; the highest 2% begin near 0.36. Only a selection was taken, and the highest values are over-represented in it overall.

target: T1, Sko1 (UniProt Q02100); test: PBM E-score (8-mer binding enrichment) (E-score (-0.5 to 0.5)); higher = stronger / more preferred TF binding; details: protein concentration: 200 nM; construct: GST-full length
T1 sequence: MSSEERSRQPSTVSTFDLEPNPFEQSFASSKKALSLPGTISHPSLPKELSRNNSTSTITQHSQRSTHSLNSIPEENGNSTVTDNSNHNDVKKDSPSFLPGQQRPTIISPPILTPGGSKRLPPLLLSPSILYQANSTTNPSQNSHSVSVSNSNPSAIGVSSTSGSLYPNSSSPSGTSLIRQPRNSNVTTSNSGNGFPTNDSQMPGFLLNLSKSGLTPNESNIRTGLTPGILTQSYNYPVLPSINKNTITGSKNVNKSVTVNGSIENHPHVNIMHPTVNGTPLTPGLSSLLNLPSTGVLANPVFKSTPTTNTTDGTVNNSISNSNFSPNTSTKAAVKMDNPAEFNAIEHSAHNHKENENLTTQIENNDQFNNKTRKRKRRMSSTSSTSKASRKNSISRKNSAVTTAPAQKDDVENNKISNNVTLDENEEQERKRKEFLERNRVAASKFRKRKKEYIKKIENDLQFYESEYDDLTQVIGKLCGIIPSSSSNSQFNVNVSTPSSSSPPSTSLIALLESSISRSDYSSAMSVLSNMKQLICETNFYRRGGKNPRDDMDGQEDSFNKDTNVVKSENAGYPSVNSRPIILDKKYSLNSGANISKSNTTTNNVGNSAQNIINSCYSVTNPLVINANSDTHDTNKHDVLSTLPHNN
Protocol: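 Universal 'all 10-mer' protein binding microarrays (Agilent AMADID 015681) probed with GST-tagged S. cerevisiae TFs (full-length or DBD) made by in vitro transcription/translation (PURExpress), about 100-200 nM. Bound TF was detected with fluorescent anti-GST. Each ungapped 8-mer (which stands for itself and its reverse complement) is scored by the PBM enrichment score (E-score), a modified Wilcoxon-Mann-Whitney statistic from -0.5 to +0.5, computed with the Universal PBM Analysis Suite. Scale: above 0.35 generally sequence-specific binding.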

| Sequence | PBM E-score |
| --- | --- |
| TACGTTAA | 0.413 |
| AGCGTACA | 0.0563 |
| TCGCGTCA | 0.408 |
| ACACGTGT | 0.407 |
| TATTACGA | 0.414 |
| ACGCGTCC | 0.0182 |
| CATACTCA | 0.0384 |
| AGAACGTA | 0.366 |
| AGGTGACG | 0.388 |
| AGGTGTAT | 0.075 |
| GCGCGTTA | 0.0431 |
| GAAGTATC | 0.0123 |
| CCACGCCC | -0.165 |
| CAAGTCTA | -0.0923 |
| GCTTAGCC | -0.313 |
| ACATGGTA | 0.00395 |
| ATTGCTTC | -0.109 |
| GATGACTA | 0.0669 |
| AGGTAGAT | -0.0309 |
| AGCCCAGG | -0.331 |
| CGGCCTAG | -0.324 |
| CTCGCGTA | 0.212 |
| ACACTACT | -0.0134 |
| AATGGCGC | -0.0228 |
| GGGTCATA | -0.0307 |

| Sequence | PBM E-score |
| --- | --- |
| GTCTGCCA | -0.00797 |
| ATAAAACC | -0.0531 |
| CTAATCTA | 0.0405 |
| ACGTGTCT | 0.381 |
| ACCGGTGG | -0.404 |
| GCGACGCA | 0.128 |
| CGGAGAGA | -0.15 |
| TGTATTAA | 0.182 |
| ATATGACA | 0.243 |
| CCGTAACG | -0.103 |
| ACCGTAAG | 0.123 |
| ATACGAAG | 0.223 |
| CGCCTGAC | 0.0438 |
| CTACGTGA | 0.404 |
| AATCTAAC | 0.124 |
| ATTTAGTA | 0.25 |
| ACGTCAAC | 0.469 |
| CACTGACA | 0.0149 |
| AGTGATGA | 0.21 |
| GTACGACA | 0.326 |
| GATTACGA | 0.418 |
| AAGTAAGT | 0.0641 |
| GCTTGCTA | -0.191 |
| GGTAACAC | 0.0477 |
| ATTACGGC | 0.303 |

| Sequence | PBM E-score |
| --- | --- |
| CTCACGTC | 0.278 |
| GCGTAAGA | 0.378 |
| CCAAGCGC | -0.147 |
| CTAGCTAC | -0.105 |
| TCGTATAA | 0.221 |
| GTGCTTCA | 0.0642 |
| AATGCCTA | -0.0242 |
| TAACGTAA | 0.457 |
| TCACAACA | 0.251 |
| ACGCCAAG | -0.0349 |
| GTGTCCAA | 0.142 |
| CATTACGA | 0.398 |
| ACGACGCC | 0.0289 |
| CGTCATGC | 0.469 |
| ACATCTCT | 0.0591 |
| CTACATCC | -0.0667 |
| ACGTGTAT | 0.414 |
| AACAGGGT | -0.192 |
| CGTCATTA | 0.487 |
| CTTCTCAA | -0.04 |
| GTGTAAGA | 0.0148 |
| ATCTTCGC | 0.1 |
| AGACGTCT | 0.271 |
| CCTCATGC | -0.142 |
| ATCGTAAC | 0.241 |

| Sequence | PBM E-score |
| --- | --- |
| ACGTGGTA | 0.391 |
| CGTGTGGA | 0.00704 |
| ATCTCTAC | 0.106 |
| ATGTCATA | 0.41 |
| ACCTACGC | 0.293 |
| GGGACGCA | 0.0981 |
| GGCGCGAA | -0.151 |
| AAGTTTTA | 0.142 |
| AGGTCCAT | 0.0213 |
| CGCGACGA | 0.125 |
| AGGCAGTA | -0.129 |
| CCCCACGG | -0.22 |
| CCGTGTGC | -0.179 |
| AGCGTATG | -0.0197 |
| ACTTAGAG | -0.0119 |
| CCTACAAA | -0.0324 |
| TCATAGAA | 0.219 |
| GGCGCCAA | -0.179 |
| CTTGTGCA | -0.154 |
| CAGCATCG | -0.332 |
| AATGACGC | 0.478 |
| CCCCGTAA | 0.0319 |
| ACGTTTAC | 0.345 |
| TATCGTCA | 0.42 |
| CTGACGTC | 0.482 |

| Sequence | PBM E-score |
| --- | --- |
| GGCGTACC | -0.0685 |
| CTGATGTA | 0.255 |
| GGACGTCA | 0.466 |
| CACGCAAC | 0.379 |
| ACGAGACT | 0.0545 |
| CATATTAG | 0.203 |
| CAGCATGC | -0.0382 |
| AATGACAT | 0.4 |
| CCGACTGA | -0.162 |
| TCCCAAGA | -0.166 |
| CCATCATC | 0.0168 |
| ATCATCAC | 0.334 |
| GCGTGCCA | -0.151 |
| ACCGTCCG | -0.304 |
| CGGCATAC | -0.00615 |
| ACGTATAG | 0.437 |
| ATCACGGA | 0.126 |
| CATTGTTA | 0.108 |
| CGCCCCAC | -0.0143 |
| ACGTATTC | 0.471 |
| ACCGACGG | -0.181 |
| ATACATCA | 0.382 |
| CTTGCTTC | 0.0228 |
| AAGATGTA | 0.206 |
| CCGTATTC | 0.0573 |

| Sequence | PBM E-score |
| --- | --- |
| CGTTTTAC | 0.209 |
| CGCGACTA | -0.0528 |
| AATGGCGG | -0.3 |
| CATACGGC | -0.0208 |
| ACGCCCTC | -0.134 |
| AACGTGAT | 0.333 |
| CTGTTAGA | -0.0627 |
| CCGCAATC | -0.102 |
| CACTGATG | 0.0771 |
| AACCTTCT | -0.298 |
| AAGTATAT | 0.118 |
| CCGCGTAA | 0.318 |
| AGACGCAC | 0.104 |
| CAACGTCG | 0.222 |
| ATTTACGC | 0.281 |
| CGATGTAA | 0.175 |
| AACGTATC | 0.353 |
| ATTTAGTG | 0.0842 |
| CTCGTATC | 0.0593 |
| ACAACGGA | 0.00163 |
| GATGACCA | 0.0721 |
| CGCGTACG | 0.401 |
| GGGATAGA | -0.0751 |
| ACGCGGCT | 0.124 |
| GTCTCAAA | -0.0308 |

| Sequence | PBM E-score |
| --- | --- |
| AACGTTAT | 0.368 |
| CTCAGCCC | -0.249 |
| AAATGACC | 0.0951 |
| ATGCGTAA | 0.437 |
| ATGTCAGG | 0.0993 |
| GGTGACCA | -0.137 |
| GGTCATCA | 0.207 |
| ACGTAGCG | 0.42 |
| ACCATTGA | 0.0435 |
| AAACGTGC | 0.231 |
| AACTGACA | 0.183 |
| CTCCCCAC | -0.00257 |
| ACCTACGT | 0.444 |
| CCTTAAAA | 0.101 |
| CCGTCAAC | -0.0749 |
| AGGCACAA | -0.0774 |
| CCGTAGAG | -0.258 |
| ACCCGTCG | -0.238 |
| TCCGTACA | 0.0313 |
| CCTGCGAA | -0.0899 |
| GCTATGAC | 0.364 |
| GTGCGTAA | 0.418 |
